Measurements taken from ChEMBL document CHEMBL3988442, “University of Dundee, Small-Polar-MMV Screening Library” (2021).
Several values for one entry are separate records, joined by “and”; a condition that tells them apart may be missing. Equal entries are not always repeated. Screen size: about 34,000 compounds; about 290 (0.85%) showed an effect of 50% or more. Many of the other results were omitted from the sample, so strong results are more common in it than they were.

System: Plasmodium falciparum
Assay: Plasmodium falciparum sporozoite viability assay
Assay type: functional, organism-based
Set-up: scale not given: in the data most compounds retested in dose-response had high values

Row | SMILES | Percent Effect [%] | Percent Effect (10 mM as filed; unlikely as a test dose)
1 | Cc1cc(CC2COCCN(CCc3ccccc3)C2)ncn1 (stereo unspecified) | 5.745 | –
2 | Cc1ccc(Nc2nccc(C3CCN(CC(N)=O)C3)n2)nc1 (stereo unspecified) | – | 101.9% and 103.5% and 87.92%
3 | Cc1cccc(NC(=O)c2cncc(C3CCNCC3)n2)n1 | 3.261 | –
4 | CCN(CC)CCCNCc1cc2cc(C)cc(C)c2[nH]c1=O | 11.75 | –
5 | COCCC(=O)N1CC[C@@H](N(C)C)[C@@H]1Cc1ccccc1 | -9.112 | –
6 | O=c1cc(N2CCNCC2)cnn1CCc1ccc(F)cc1 | – | -29.24% and -24.74%
7 | Cc1cc(OCC(=O)N2CCCC(c3noc(C(C)C)n3)C2)no1 (stereo unspecified) | 2.432 | –
8 | CCOCC1c2c(cnn2C)CCN1C(=O)c1cc(C)on1.O=C(O)C(F)(F)F (stereo unspecified) | 15.94 | –
9 | CC(C)c1nc(CN2CCN(Cc3ccccn3)CC2)cs1 | 0 | –
10 | COc1ccc(C(=O)N(C)Cc2c(C)noc2C)cn1 | 8.528 | –
11 | O=C(Cn1cc(Cl)cn1)Nc1ccc2c(c1)OCO2 | – | -26.57% and -36.31%
12 | C1CCCN(CC2CCCN(Cc3noc(C4CC4)n3)C2)CC1 (stereo unspecified) | 3.026 | –
13 | CN(C)CC(=O)N1CCC2(CC1)COc1ccccc1S(=O)(=O)N(C)C2 | -1.316 | –
14 | N#Cc1c(SCCN2CCCCC2)sc2c(O)cc(O)nc12 | 19.81 | –
15 | OC[C@@H]1CCCN1c1ccc(-c2nc(COc3ccccc3)no2)cn1 | 3.859 | –
16 | CC(NC(=O)Nc1ccc(OC2CCCC2)cc1)c1nc[nH]n1 (stereo unspecified) | – | 68.07% and 85.04%
17 | COc1ccc(OCCc2cc(C3CNCCO3)nn2C)cc1 (stereo unspecified) | 0.06458 | –
18 | O=C(O)c1ccccc1-c1ccc(CN2CCOCC2)cn1 | 6.918 | –
19 | CN(C)c1cc(C(=O)N2CCN(c3cc(C#N)ccn3)CC2)ccn1 | 0.09769 | –
20 | Cc1cc(C(=O)N2CCCC(C)C2)ccc1NCc1nc(C(C)C)no1 (stereo unspecified) | – | 54.84% and 44.37% and 61.2%
21 | Cn1ccnc1C(=O)N1CCC2(CCN2Cc2ccc(F)cc2)C1.O=C(O)C(F)(F)F (stereo unspecified) | -1.35 | –
22 | COc1cccc(-n2cc(CN(C)C(=O)c3cc[nH]n3)cn2)c1 | – | -69.36% and -66.93%
23 | Cc1cc(C)n(CC2CCCCN2CCc2ccncc2)n1 (stereo unspecified) | 5.224 | –
24 | Cn1c(-c2cc3n(n2)CCCN(CC(=O)O)C3)nc2ccccc21 | – | 91.97% and 88.48%

Row | SMILES | Percent Effect [%] | Percent Effect (10 mM as filed; unlikely as a test dose)
25 | CN(CCc1ccccc1)Cc1c(C2CCNCC2)[nH]c2ncccc12.Cl | -0.2567 | –
26 | Cn1cc(CCNC(=O)CCc2ccc3c(c2)OCO3)cn1 | 0.08354 | –
27 | CC(=O)N1CCN(C(=O)Nc2cnc3c(cnn3C(C)C)c2)CC1 | 25.32 | –
28 | C(=C\c1ccc(CN2CCCC2)cn1)/c1ccccc1 | – | 78.68% and 64.66%
29 | COc1cc(CCC(=O)NC(C)C(=O)O)ccc1OCC(F)(F)F (stereo unspecified) | -11.4 | –
30 | O=C(c1cccnc1)N1Cc2ccccc2OCC1Cn1ccnc1 (stereo unspecified) | -1.384 | –
31 | COc1ccc2c(c1)c(-c1nc(N(C)C)ncc1CN)cn2C | 23.78 | –
32 | Cc1nn(C)c(Cl)c1C1CCCN1C(=O)c1cc(C2CC2)on1 (stereo unspecified) | 6.06 | –
33 | CCn1cc(NC(=O)NCCN2CCCc3ccccc32)cn1 | -384.2 | –
34 | O=C(O)C(F)(F)F.O=C(O)C(F)(F)F.c1ccc(NCc2cnc3n2CCN(CC2CCOC2)CC3)nc1 (stereo unspecified) | -7.491 | –
35 | Cc1noc(NC(=O)c2ccc(OC(F)(F)F)cc2)n1 | -13.94 | –
36 | COc1cccc(Nc2nc(-c3ccncc3)nc3c2CNCC3)c1.Cl | 6.202 | –
37 | Cc1cccc(CN2C[C@@H]3[C@@H](C(=O)NCC(C)C)CCS(=O)(=O)[C@@H]3C2)c1.O=C(O)C(F)(F)F | 5.351 | –
38 | O=C(c1ccc[nH]1)N1C[C@H]2CN(Cc3cccc(F)c3)C(=O)[C@H]2C1 | 12.11 | –
39 | CC(C)NC(=O)c1csc(NC2CC2)n1 | -5.904 | –
40 | O=C(COc1coc(CN2CCOCC2)cc1=O)c1ccc(Cl)cc1 | -1.015 | –
41 | COc1ccc(C(CO)NC(=O)Nc2cccc(F)c2)cc1 (stereo unspecified) | – | 72.06% and 80.87%
42 | CC(Cc1ccsc1)NC(=O)c1cc(N2CCNC2=O)ccc1F (stereo unspecified) | – | 74.24% and 61.84%
43 | Cc1ccc(Nc2nccc(C3CCN(C(=O)CO)C3)n2)nc1 (stereo unspecified) | – | -6.369% and -30.39% and -30.26%
44 | CC(C)c1ncc2c(n1)CN(Cc1nc(-c3ccsc3)no1)CC2 | 18.76 | –
45 | COc1ccc(NC(=O)c2ccc(CN3CC[C@H](O)C3)cc2)c(OC)n1 | – | -15.85% and -8.926%
46 | Cc1nccc(N2CCCC(C)(C(=O)NC3CCCC3)C2)n1 (stereo unspecified) | 2.213 | –
47 | CC(=O)NC1CCCN(C(=O)Nc2cnc3c(cnn3C(C)C)c2)C1 (stereo unspecified) | -3.926 | –
48 | CCC(=O)N1CCCC1(C)c1nc(C)no1 (stereo unspecified) | 15.01 | –

Row | SMILES | Percent Effect [%] | Percent Effect (10 mM as filed; unlikely as a test dose)
49 | COCC(=O)N1CCOC(c2cccc(-c3cncnc3)n2)C1 (stereo unspecified) | 0.9327 | –
50 | Cc1ccc(-n2nnc(C(=O)NCC(F)(F)F)c2C2CC2)cc1 | -7.493 | –
51 | CCNC(=O)C(C)NC(=O)c1cnc(-c2ccc(C)cc2C)s1 (stereo unspecified) | 5.538 | –
52 | O=C(COCc1ccccc1Cl)N1CCN(c2ncccn2)CC1 | 3.259 | –
53 | CCn1cnnc1C1CCN(C(=O)COCCc2ccccc2)CC1 | – | -3.699% and -24.35% and -22.69%
54 | COc1ccc2cc(C3CN(C(=O)N(C)C)CCO3)ccc2c1 (stereo unspecified) | – | 102.8% and 105.3% and 102%
55 | Cn1cnc(-c2nc(C(=O)NC3CC3)c3ccccn23)c1 | 10.82 | –
56 | CC1CCCN(C(=O)C2CCN(c3snc4ccccc34)CC2)C1 (stereo unspecified) | 6.864 | –
57 | COC(=O)CCCNC(=O)N1CCc2c([nH]c3ccc(Cl)cc23)C1 | – | 80.07% and 78.06%
58 | Cc1ccc(C(C)NC(=O)CNCCn2cccn2)cc1C (stereo unspecified) | -5.595 | –
59 | Cc1cn2c(n1)C(CNCc1cccc3c1OCO3)CCC2 (stereo unspecified) | 10.56 | –
60 | Cl.Cn1cc([C@@H]2CN(S(=O)(=O)c3cccs3)C[C@H]2N)c2ccncc21 | -0.5895 | –
61 | O=C(Nc1ccc(Cl)cn1)c1nn(C2CCS(=O)(=O)C2)c2c1CCCC2 (stereo unspecified) | – | 72.26% and 68.39%
62 | CCn1cc(NC(=O)NCC(c2cccc(OC)c2)N(C)C)cn1 (stereo unspecified) | – | 18.25% and 14.26% and 26.58%
63 | O=C(C1CCOCC1)N1CCc2ncc(CN3CCCCC3)n2CC1 | -3.866 | –
64 | CCOC(=O)C1CCCN(c2ccc(-c3nc(C)no3)cn2)C1 (stereo unspecified) | -0.4292 | –
65 | COc1cccc(Nc2nc(N3CCCC3)nc3c2CNCC3)c1.Cl | 4.348 | –
66 | Cc1cc(C)n(CC2CN(Cc3ccccn3)CCO2)n1 (stereo unspecified) | 1.241 | –
67 | CN(CC1(CO)CCCC1)c1nc2c(c(=O)[nH]1)Cc1ccccc1OC2 | – | 63.62% and 42.71%
68 | CN1CCCC1CCn1ccnc1-c1nc(-c2ccccc2)no1 (stereo unspecified) | – | 77.95% and 70.89%
69 | CCN(CC)CCCNc1nc(C)nc2c1CCN(C)C2.O=C(O)CC(O)(CC(=O)O)C(=O)O | 7.039 | –
70 | c1ccc2sc(N3CCC4(CCCN4Cc4ncc[nH]4)CC3)nc2c1 | – | 21.32% and 38.1%
71 | COCC(=O)N1CCOC(c2ccc(N(C)C)cn2)C1 (stereo unspecified) | -1.133 | –
72 | COC(=O)CC1CCN(C(=O)Nc2ccc(-c3ccn[nH]3)cc2)C1 (stereo unspecified) | – | 84.64% and 84.71% and 100.4%

Row | SMILES | Percent Effect [%] | Percent Effect (10 mM as filed; unlikely as a test dose)
73 | O=C(c1ccc(C2CCCO2)s1)N1CCOCC1 (stereo unspecified) | – | -24.05% and -11.59%
74 | CNC(=O)CNC(=O)c1ccc(-c2scnc2C)nc1 | 1.458 | –
75 | Cc1cccc(NC2CCN(C(=O)Nc3cc(F)cc(F)c3)CC2)n1 | – | -0.7988% and 3.277% and 6.003%
76 | NC(=O)Cn1c(CO)cnc1SCC(=O)NCc1ccccc1Cl | – | -15.15% and -22%
77 | O=C(CCOc1ccccc1F)N1CCC(O)CC1 | – | -2.056% and -15.58% and -4.248%
78 | OCCN1CCN(Cc2coc(-c3cccc(Cl)c3)n2)CC1 | -3.989 | –
79 | CCC1CN(C(=O)c2ncccc2O)CCC(=O)N1Cc1ccccc1 (stereo unspecified) | – | -58.66% and -61.44%
80 | CCn1c(C)nc2cc(NC(=O)CC3CCCCO3)ccc21 (stereo unspecified) | – | 43.93% and 40.46% and 65.03%
81 | Cc1nccn1C1CCCN(C(=O)Cc2cn3ccccc3n2)C1 (stereo unspecified) | 3.916 | –
82 | CN1CCN(C2CCN(c3cnc4ccccc4n3)CC2)C1=O | – | 71.66% and 96.44% and 85%
83 | CN(C)CC(C)(O)CNC(=O)Nc1sc2ccccc2c1Cl (stereo unspecified) | – | 52.95% and 62.95% and 63.37%
84 | CCN1CCC(CNC(=O)Nc2cc(C)on2)C1 (stereo unspecified) | 13.21 | –
85 | COc1c(C2CCCN2C(=O)c2ccc3c(c2)OCO3)c(C)nn1C (stereo unspecified) | 6.2 | –
86 | O=C(Nc1cc(-c2ccccc2)on1)N1CC[C@H](O)C1 | – | -24.83% and -17.1%
87 | c1ccc(OCCN2CCC(c3cnccn3)CC2)cc1 | 9.194 | –
88 | CCC(NC(=O)CCNC(=O)c1ccccc1F)c1cc(C)ccn1 (stereo unspecified) | – | -6.667% and 1.59%
89 | Cn1cnc(S(=O)(=O)NCCCN2CCCCCC2=O)c1Cl | -2.417 | –
90 | Cc1nc(CN(C)Cc2cc3c(cc2OC(F)F)OCO3)cs1 | – | -8.742% and -16.17%
91 | CCOc1ccc(C#N)cc1NCC(=O)NC(=O)Nc1ccccc1 | -20.07 | –
92 | CCNC(=O)c1cc(OC)c2cc(F)cc(C)c2n1 | 1.557 | –
93 | CN(Cc1ccoc1)c1ccc(-c2nccn2C)nn1 | – | -6.958% and -8.789%
94 | COCc1noc(-c2ccc(N3CCCCC3COC)nc2)n1 (stereo unspecified) | – | 46.38% and 65.96% and 53.91%
95 | Cc1cnccc1-n1nc(C(C)C)nc1CS(C)(=O)=O | – | 82.57% and 75%
96 | COc1ccc(S(=O)(=O)N2C[C@@H]3CN(C)CCO[C@@H]3C2)cc1 | 1.798 | –
